# Assay results published in the supplement of paper PMC6555819.
# Legend:
# Assay in all cases: PBM binding z-score (relative to random genomic background probes); higher = stronger binding; sequences stand for … in GC…GCGATTGACAGCGTAGAATGAAGG
# [1] = tested on: FXR:RXRa (NR concentration 270 nM, RXRa partner concentration 90 nM)
# In short: (§1)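 Probes were double-stranded and carried 34-nt variable regions with direct-repeat seeds, single-nucleotide variants, half-site ablations and random human genomic background sequences, printed on custom Agilent 4×180K protein-binding microarrays. Arrays were incubated 1 h with ligand-free nuclear receptor dimers in PBS pH 7.4, 2% milk, 0.02% Triton X-100, 1 mM DTT, 0.2 mg/mL BSA and 0.4 mg/ml salmon testes DNA. Antibodies against each partner (one per run) detected binding, and scanned fluorescence was regression-normalized. Binding z-scores use the random background probes as reference.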
# [2] = tested on: LXRa:RXRa (NR concentration 270 nM, RXRa partner concentration 90 nM)
# In short: as §1
# [3] = tested on: LXRa homodimer (NR concentration 270 nM)
# In short: as §1
# [4] = tested on: LXRb:RXRa (NR concentration 270 nM, RXRa partner concentration 90 nM)
# In short: as §1
# [5] = tested on: LXRb homodimer (NR concentration 270 nM)
# In short: as §1
# [6] = tested on: PPARa:RXRa (NR concentration 270 nM, RXRa partner concentration 90 nM)
# In short: as §1
# [7] = tested on: PPARg:RXRa (NR concentration 180 nM, RXRa partner concentration 90 nM)
# In short: as §1
# [8] = tested on: PPARg:RXRa 270nM:90nM, anti-RXR (NR concentration 270 nM, RXRa partner concentration 90 nM)
# In short: as §1
# [9] = tested on: PPARg:RXRa 30nM:10nM, anti-RXR (NR concentration 30 nM, RXRa partner concentration 10 nM)
# In short: as §1
# [10] = tested on: PPARg:RXRa 90nM:30nM, anti-RXR (NR concentration 90 nM, RXRa partner concentration 30 nM)
# In short: as §1
Sequence,PBM binding z-score [1],PBM binding z-score [2],PBM binding z-score [3],PBM binding z-score [4],PBM binding z-score [5],PBM binding z-score [6],PBM binding z-score [7],PBM binding z-score [8],PBM binding z-score [9],PBM binding z-score [10]
CCTACTGGGCCACGAAAGGTCATTGAGTCAGTGA,3.83,5.32,5.25,4.4,0.561,4.87,5.06,5.06,2.55,4.22
AGAATGAGGTTATACCTAGATCAGGGAAGAAAGT,1.65,1.87,-0.0251,1.31,-0.249,3.15,1.77,1.63,0.532,1.09
TCTAGTTGGTCAAAGCTCACACACTCGAAATGCG,0.576,0.551,0.233,0.661,0.421,1.58,2.21,4.31,3.89,4.23
CCTCGGAGGACAGAAGGCCAGAGCTGTCCGCTTT,-0.543,-0.556,-1.17,-1.28,-1.6,-1.15,-0.739,-1.08,-1.21,-1.06
CATAGCAGGCCAATCTGGGTCACTCAAGGCTTGA,0.72,1.46,-0.00669,0.604,0.0178,3.01,2.72,2.73,0.652,2.05
CCTACTGGGGCAAGGTCATTGATCAGTCAAAGCA,3.59,3.26,1.02,2.98,-0.569,4.29,5.81,5.36,2.53,4.8
TCTAGTTGGTCACGAAGGTCACACACGACGGGTA,2.82,3.04,1.75,3.17,0.769,3.71,3.45,4.6,3.66,4.25
CCTACTGGGCCATTCAGAGGTCATGGATCATATG,2.57,4.16,5.17,3.61,-0.202,4.54,2.64,3.6,1.23,3.29
GCTGCTAGGTGAACTGATGGTCAGCTAAAGCTCG,-0.0942,-0.291,-0.843,-0.328,-1.56,1.27,0.329,0.967,-0.226,0.635
CCTTACGGGTCAAGGTTATAGCTCGGGTGGTACG,5.6,3.71,0.385,3.06,0.274,5.04,4.42,4.35,1.57,3.44
TCATATAGGTAAATGCTAGGTGAGAGTCCGATCT,-0.733,0.512,-0.251,0.0109,-0.13,1.05,0.622,1.86,3.39,2.64
ATCTCTAGGCAACAAGTTCAGTGAAAGAGAGGAC,0.0391,0.175,-0.0655,0.139,0.432,0.498,0.668,1.15,0.633,1.09
TCTTGTACATCAAGCAGGTTAAGAAAGCCTGAGT,0.785,0.852,-0.0231,0.861,0.106,1.05,-0.153,1.37,3.03,2.18
GATACAGGGTTAGCTAGAGGCCAGAGTATGGAAA,0.0111,0.711,-0.451,0.181,-0.961,0.87,0.379,0.0848,-0.37,-0.205
CCGGCTGGGGCATAAGGTTACCATAAGCCAGCCC,-0.0908,1.73,-0.45,0.426,-1.54,1.11,0.631,1.5,-0.332,0.706
GCAGCCAGGTGAAACGCAGGTAACTCAGGGTGGC,-0.375,-0.533,-0.628,-0.952,-1.52,0.132,0.166,-0.353,-0.793,-0.229
ATCTCTAGGTAACCAAGTTCAGCGAATGCCGAAC,0.438,0.886,0.803,0.7,0.602,1.4,0.655,1.07,0.316,0.524
AGTCAAAGTCCACTAGGTAACGTAAGATTCAGCT,-0.195,-0.249,-0.162,-0.0956,0.0347,0.0628,0.58,0.278,0.0579,0.146
ATATGTCGGTTAGCTGGGGTCATTCAGACTAGGC,3.68,4.3,2.96,4.36,1.24,4.39,1.86,2.65,0.599,1.75
TCTACAGGGTCAAAGGCCAGAGTACGAATGTCGA,7.34,4.67,0.313,4.11,0.605,5.99,7.62,7.12,5.3,6.93
TCGAGTAGGTTACCAATGGGGCACTCAGCTTTCT,-0.431,0.466,-1.03,0.379,-0.732,0.966,0.351,1.39,1.09,1.15
ACTCGGAGGACAAAGGTCAGACCTACGCCAGTGA,4.44,4.05,2.02,3.64,0.528,4.93,7.6,6.95,4.94,6.85
CCTTACGGGTCACGAGGTTATAGCACGACGAGCG,6.74,4.6,0.401,4.02,-0.321,5.94,7.45,6.6,3.13,5.31
